# This is a sample that favours compounds with a hit; in the whole collection about 12% have one here.
# G9a inh – qHTS Assay for Inhibitors of Histone Lysine Methyltransferase G9a; Histone-lysine N-methyltransferase EHMT2 (Homo sapiens), Q96KQ7; G9a H3K9 monomethylation, AlphaScreen, 2 h; Potency, µM (top dose mostly 102 µM), hits mostly inhibitors; 350,000 compounds, 8.8% hits; AID 504332, 2011; further: nearly all actives have a fitted effect of over 75% in size
#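 Compounds were preincubated with 20 nM G9a for 15 min, after which biotinylated H3K9 peptide (500 nM) and SAM (20 uM) started a 2 h room-temperature reaction. Monomethylated product was quantified by antibody-based AlphaScreen chemiluminescence.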
# BAZ2B block – qHTS Assay for Inhibitors of BAZ2B; 360,000 compounds, 4.4% hits; AID 504333, 2011; AlphaScreen BAZ2B-H3K14Ac peptide displacement; Potency, µM (series often up to 114 µM), hits mostly inhibitors; Bromodomain adjacent to zinc finger domain protein 2B (Homo sapiens), Q9UIF8; further: nearly all actives have a fitted effect of over 60% in size
#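 AlphaScreen displacement of biotin-H3(5-23)K14Ac peptide (50 nM final) from BAZ2B (50 nM final) in PBS pH 7.4, 0.01% Tween-20; complex preformed 30 min RT, then compounds (top 110 uM) 30 min RT, beads 20 min dark.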
# JMJD2A Tudor inh – qHTS Assay for Inhibitors of JMJD2A-Tudor Domain | 390,000 compounds, 4.4% hits | Potency, µM (doses to about 114 µM), most hits filed as inhibitors | Lysine-specific demethylase 4A (Homo sapiens), O75164 | AlphaScreen JMJD2A-Tudor / H3K4me3 peptide binding; further: nearly all actives have a fitted effect of over 50% in size
# Target sequence (O75164 whole entry, looked up, the tested form may be a part): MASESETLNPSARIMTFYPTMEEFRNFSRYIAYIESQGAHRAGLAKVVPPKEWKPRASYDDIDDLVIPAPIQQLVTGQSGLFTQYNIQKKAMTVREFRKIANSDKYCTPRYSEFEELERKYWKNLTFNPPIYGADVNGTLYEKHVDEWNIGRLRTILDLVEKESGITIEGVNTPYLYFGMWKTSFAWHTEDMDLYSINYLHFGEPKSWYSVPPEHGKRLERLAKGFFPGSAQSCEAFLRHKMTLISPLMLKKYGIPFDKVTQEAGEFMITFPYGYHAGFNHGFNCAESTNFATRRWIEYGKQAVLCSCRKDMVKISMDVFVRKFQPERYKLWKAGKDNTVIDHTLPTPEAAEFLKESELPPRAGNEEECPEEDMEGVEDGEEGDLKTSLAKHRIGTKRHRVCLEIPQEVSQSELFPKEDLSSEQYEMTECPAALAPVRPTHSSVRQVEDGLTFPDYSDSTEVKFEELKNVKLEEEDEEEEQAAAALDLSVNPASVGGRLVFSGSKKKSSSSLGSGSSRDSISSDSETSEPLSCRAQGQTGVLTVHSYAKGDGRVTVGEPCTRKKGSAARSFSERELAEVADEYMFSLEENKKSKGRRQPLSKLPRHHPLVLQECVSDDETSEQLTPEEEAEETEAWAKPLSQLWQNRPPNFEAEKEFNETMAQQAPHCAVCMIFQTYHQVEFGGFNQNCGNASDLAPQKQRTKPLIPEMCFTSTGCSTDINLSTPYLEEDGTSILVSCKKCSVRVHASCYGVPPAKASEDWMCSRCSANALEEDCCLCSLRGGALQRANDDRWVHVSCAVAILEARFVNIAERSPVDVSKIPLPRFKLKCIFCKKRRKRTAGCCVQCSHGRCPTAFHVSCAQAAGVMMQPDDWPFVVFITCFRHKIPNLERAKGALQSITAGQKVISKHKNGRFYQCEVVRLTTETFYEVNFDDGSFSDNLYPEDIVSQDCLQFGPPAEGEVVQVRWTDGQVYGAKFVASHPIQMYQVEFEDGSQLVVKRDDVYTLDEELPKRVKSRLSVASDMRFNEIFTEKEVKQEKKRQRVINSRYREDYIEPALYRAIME
# L3MBTL1 inh – qHTS Assay for the Inhibitors of L3MBTL1; Lethal(3)malignant brain tumor-like protein 1 (Homo sapiens), Q9Y468; AlphaScreen L3MBTL1–H3K9me1 peptide binding; Potency, µM (doses to about 57.1 µM), usual class: inhibitors; AID 485360, 2010; 230,000 compounds, 0.66% hits; further: nearly all actives have a fitted effect of over 60% in size
#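 First, the protein-peptide complex forms for 30 min at room temperature (L3MBTL1 50 nM, biotinylated H3K9me1 peptide 75 nM). Next, compounds are pin-transferred and incubated 30 min. Finally, AlphaScreen beads are added and read after 30 min.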
# HP1b chromo inh – HTS for Inhibitors of HP1-beta Chromodomain Interactions with Methylated Histone Tails. Chromobox protein homolog 1 (Homo sapiens), P83916. AlphaScreen HP1-beta / biotin-H3K9me3 peptide binding. Potency, µM (top dose mostly 114 µM), usual class: inhibitors. 390,000 compounds, 0.56% hits. AID 540317, 2011; further: nearly all actives have a fitted effect of over 70% in size
#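 HP1-beta protein (50 nM final) preincubated 30 min at room temperature with biotinylated H3(1-18)K9me3 peptide (50 nM) in PBS pH 7.4, 0.01% Tween-20, then compound added for 30 min. AlphaScreen streptavidin donor/nickel chelate acceptor beads (10 ug/mL final), 30 min dark, luminescence read.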
# Sfp inh – qHTS Assay for Inhibitors of Bacillus subtilis Sfp phosphopantetheinyl transferase (PPTase). 310,000 compounds, 3.5% hits. Potency, µM, hits mostly inhibitors. Biochemical Sfp PPTase activity, qHTS. 4'-phosphopantetheinyl transferase ffp (Bacillus subtilis), Q9F4F7. AID 1490, 2009;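 further: the enzyme is Sfp with the accession as filed and its product quenches rhodamine fluorescence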
#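 Fluorescence-quenching assay with 15 nM Sfp, 5 uM rhodamine-CoA and 12.5 uM BHQ-2-labelled ybbR peptide in pH 7.6 Hepes/MgCl2 buffer. Enzyme was pre-incubated with compound for 15 min at room temperature. Rate was taken from the 30-min fluorescence change (525/598 nm).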
# Numbers stand for hits; . = inactive; ? = inconclusive; / = not tested or not shown; ! = not confirmed by another sample; [ ] = another dose, or the depositor's remark. The call rests on the fitted dose curve; in most records, active means well fitted curve in the direction sought with a large enough effect; inconclusive means small, poorly fitted or top-dose-only effect, or another doubt; inactive means no such curve, though single readings can be large; an effect the other way counts as inactive or inconclusive.
SMILES,G9a inh,BAZ2B block,JMJD2A Tudor inh,L3MBTL1 inh,HP1b chromo inh,Sfp inh
COc1cc(-c2n[nH]c(=S)n2-c2ccc(C)cc2)cc(OC)c1OC,/,50µM,5µM,.,.,.
COC(=O)CN(C)C(=O)CC1C(=O)NCCN1CC(C)(C)C (configuration not stated),.,.,.,.,.,.
O=[N+]([O-])c1ccc(Cl)c(/C=N/n2c(C3CCCCC3)n[nH]c2=S)c1,?,.,?,.,.,.
CCc1nn(C(CC)C(=O)NCCc2ccc(OC)cc2OC)c(=O)c2cc3occc3n12 (configuration not stated),/,.,.,/,.,.
C=CCNCC(=O)Nc1sc2c(c1C(=O)Nc1ccc(OC)cc1OC)CCC2,/,.,.,.,.,?
COC(=O)c1c(N2C(=O)CC(Sc3ncccc3C(=O)O)C2=O)sc(C)c1C (configuration not stated),/,.,.,/,.,89.1µM
C/C(=N\NC(=O)c1c[nH]c2ccccc12)c1ccccn1,.,10µM,50µM,8.9µM,.,.
CCc1nccn1S(=O)(=O)c1ccc2ccc(C)cc2c1,?,.,.,.,.,.
COc1ccc(/C=C2\Cc3ccccc3C2=O)cc1OC,.[2.33 µM],?,.,.,.,.
CCOc1cc(/C=N/NC(=O)C(N)=O)cc(Br)c1O,?,.,.,.,.,.
CCc1nn2c(=O)cc(N3C(C)CNCC3C)nc2s1 (configuration not stated),/,/,.,/,/,/
Cc1ccc2cc(C#N)c(NCCCNC(=O)C3CCCO3)nc2c1 (configuration not stated),?,.,.,.,.,79µM
Cc1ccc(CN2CCNC(=O)C2CC(=O)N(C)C2CCCCC2)cc1 (configuration not stated),45µM,.,.,/,.,.
Fc1ccccc1-c1csc(=Nc2cccnc2)n1CCCn1ccnc1,45µM,45µM,?,.,.,.
CC(/C=N/n1c(-c2cccnc2)n[nH]c1=S)=C\c1ccccc1,0.89µM,?,20µM,.,.,?
Cc1nn(-c2ccccc2)c2c1N(CCCC(=O)NCc1ccc(N(C)C)cc1)C(=O)CS2,?,?,56.2µM,/,.,/
CNc1nc(-c2ccc3c(c2)CCN3C(=O)c2ccccc2F)cs1,50µM,50µM,?,.,?,.
COc1cc(CN2CCCN(C)CC2)cc([N+](=O)[O-])c1O,/,?,0.891µM,.,?,?
Cc1ccc(C)c(NC(=S)N/N=C/C(C)c2ccccc2)c1 (configuration not stated),35µM,?,.,.[11.4 µM],.,.
CCOc1cc(/C=C(\C#N)C(=O)Nc2ccccc2C(=O)O)ccc1OC(=O)c1ccc(C)cc1,/,.,50.1µM,.,.,.
COc1cc(/C=N/NC(=O)Cc2ccc(Br)cc2)cc(OC)c1O,50µM,.,.,.,.,.
O=C(NCc1ccncc1)c1cc2ccccc2nc1Cl,45µM,.,.,.,.,.
O=C(O)c1cccc(N/N=C/c2sc(N3CCOCC3)nc2-c2ccccc2)c1,?,?,.,.,.,.
COC(=O)C1=C(CN2CCCc3ccccc32)NC(=O)NC1c1ccc(F)cc1 (configuration not stated),20µM,?,?,.,.,.
COc1ccc(-n2c(C)n[nH]c2=O)cc1,.,.,?,.,.,.
SMILES,G9a inh,BAZ2B block,JMJD2A Tudor inh,L3MBTL1 inh,HP1b chromo inh,Sfp inh
COc1ccc(C(=O)N2CCN(c3nc(C4CC4)nc4sc(C)c(C)c34)CC2)cc1,40µM,?,?,/,.,?
O=C(Oc1c(Cl)cc(Cl)c2cccnc12)N1CCCCC1,.[12.7 µM],.,?,.[11.4 µM],.,.
OC1(c2ccccc2)CN(c2ccccc2)C2=[N+]1CCS2 (configuration not stated),.,40µM,.,.,.,.
Cc1ccc(C2=CSC3=NCCN23)cc1,/,/,.,/,.,/
CN(C)CCOC(=O)NCC12CC3CC(CC(C3)C1)C2,.,.,.,.,.,.
Cc1cccc(C)c1OCC(=O)Nc1ncn[nH]1,14µM!,50µM,?,/,.,.
Cc1ccc(S(=O)(=O)N[C@H]2COC(=O)C/C=C\[C@@H](C)[C@H](NS(=O)(=O)c3ccc(C)cc3)COC(=O)C/C=C\[C@H]2C)cc1,/,/,/,/,/,.
CCCCc1cc(=O)oc2cc(C)cc(OCC(=O)N3C[C@H]4C[C@@H](C3)c3cccc(=O)n3C4)c12,.[12.7 µM],.,.,/,.,.
Cc1cc(N2C(=O)C(O)=C(C(=O)c3cccs3)C2c2cccc(Br)c2)no1 (configuration not stated),?,.,.,.,.,.
COc1c(C=O)c(O)cc2c1C(=O)c1ccccc1C2=O,5µM,/,/,/,/,?
CCOC(=O)c1c(C)oc2c1c(C=NCc1ccccn1)c(O)c1ccccc12,?,?,?,?,.,17.8µM
CN1CCC(N(C)C(=S)NC(=O)c2cc(-c3cccc(Br)c3)nc3ccccc23)CC1,?,?,12.6µM,.[11.4 µM],.,.
CCOC(=O)c1sc(N)c(C(=O)Nc2ccccc2OC)c1C,2.82µM,?,56.2µM,.,5.62µM,14.1µM
CCOC(=O)c1sc(-c2ccccc2)cc1N,.,.,.,.,.,.
COc1ccc(CNc2nc3ccccc3n2C)c(OC)c1,.,.,.,.,.,?
COC(=O)Cc1c(C)[nH]n(-c2cc(Cl)cc(Cl)c2)c1=O,39.8µM,?,.,/,.,.
COc1ccc(CCNC(=O)c2ccc(CNS(=O)(=O)c3cc(C)ccc3C)cc2)cc1OC,22µM,.,.,/,.,.
Cc1cc(NC(=O)c2c(C)noc2C)no1,/,.,.,.,.,.
Cc1ccc(-n2cnc3c(sc4nc(N5CCOCC5)c5c(c43)CCCC5)c2=O)cc1,50.1µM,.,.,.,.,.
CC(CC(=O)Nc1nccs1)c1ccccc1 (configuration not stated),.,.,.,.,.,.
O=C(Nc1ccccc1)c1cnc(N2CCCCC2)c2ccccc12,.,.,.,/,.,/
COc1ccc(S(=O)(=O)NCCN2CCOCC2)cc1[N+](=O)[O-],50µM,.,.,/,.,.
CCN(CC)S(=O)(=O)c1cc([N+](=O)[O-])ccc1NNC(=O)Nc1ccc(Cl)c(Cl)c1,7.9µM,32µM,.,/,.,?
O=C(NCc1ccco1)C1CCCN(S(=O)(=O)c2ccc(-n3cnnn3)cc2)C1 (configuration not stated),56.2µM,?,.,.,.,39.8µM
CCCc1nc(N2CCN(S(=O)(=O)c3ccc(Cl)cc3)CC2)c2c(C)c(C)sc2n1,.,.,.,.,.,?
COc1cc(-c2nc3ncccn3c2Nc2ccc(C)cc2C)ccc1O,.,.,.,/,.,/
COc1ccc(CCNC(=O)c2ccc3c(c2)NC(=O)C(C(C)C)N3)cc1OC (configuration not stated),.,.,.,/,.,.

# Bioassay records: PubChem, National Center for Advancing Translational Sciences (NCATS)
